Laboratory results as given in article PMC7862700, “An all-to-all approach to the identification of sequence-specific readers for epigenetic DNA modifications on cytosine”.

Assays:
Assay in all cases: DAPPL (digital affinity profiling via proximity ligation, sequencing); 10 mM Tris-HCl pH 7.5, 50 mM NaCl, 1 mM DTT, 4% glycerol, room temperature, 30 min; GST-TFs on glutathione beads, 16-mer random dsDNA library, 0.1% formaldehyde crosslink after washing; high values mean tight binding
Conditions in all cases: protein: recombinant; tags: N-terminal GST; dsDNA, one strand shown
ERF = biological target: T1, ERF (Homo sapiens, UniProt P50548 1-548)
T1 sequence: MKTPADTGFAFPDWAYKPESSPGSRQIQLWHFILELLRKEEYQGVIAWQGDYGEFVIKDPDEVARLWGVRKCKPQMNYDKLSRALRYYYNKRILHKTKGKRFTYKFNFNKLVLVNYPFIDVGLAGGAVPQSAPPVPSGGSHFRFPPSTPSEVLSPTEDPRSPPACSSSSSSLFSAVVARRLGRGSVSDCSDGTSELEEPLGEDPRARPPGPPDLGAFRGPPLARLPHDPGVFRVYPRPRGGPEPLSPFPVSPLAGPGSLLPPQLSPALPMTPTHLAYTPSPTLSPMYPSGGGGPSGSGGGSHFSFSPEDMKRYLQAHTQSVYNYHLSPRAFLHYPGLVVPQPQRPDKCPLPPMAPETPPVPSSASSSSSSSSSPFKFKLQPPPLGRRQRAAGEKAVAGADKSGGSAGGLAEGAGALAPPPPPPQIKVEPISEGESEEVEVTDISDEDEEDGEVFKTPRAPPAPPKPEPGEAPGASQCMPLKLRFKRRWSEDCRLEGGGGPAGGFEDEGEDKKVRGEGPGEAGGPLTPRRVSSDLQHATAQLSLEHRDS
How it was run: (§1)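 Human transcription factors fused to GST were expressed in yeast, captured on glutathione beads, given DNA barcodes and pooled with a GST-only negative control. Pools were incubated with 200 nmole of a 16-mer random double-stranded DNA library in Tris/NaCl/DTT/glycerol buffer at room temperature for 30 min. They were then washed, crosslinked with 0.1% formaldehyde, proximity-ligated (BsaI/T4 ligase, 1 h, 37 °C), PCR-amplified and sequenced on an Illumina NextSeq500. Binding signal is each 6-mer's read frequency for a factor divided by its frequency for the GST control.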

ETV3L = biological target: T2, ETV3L (Homo sapiens, UniProt Q6ZN32 1-361)
T2 sequence: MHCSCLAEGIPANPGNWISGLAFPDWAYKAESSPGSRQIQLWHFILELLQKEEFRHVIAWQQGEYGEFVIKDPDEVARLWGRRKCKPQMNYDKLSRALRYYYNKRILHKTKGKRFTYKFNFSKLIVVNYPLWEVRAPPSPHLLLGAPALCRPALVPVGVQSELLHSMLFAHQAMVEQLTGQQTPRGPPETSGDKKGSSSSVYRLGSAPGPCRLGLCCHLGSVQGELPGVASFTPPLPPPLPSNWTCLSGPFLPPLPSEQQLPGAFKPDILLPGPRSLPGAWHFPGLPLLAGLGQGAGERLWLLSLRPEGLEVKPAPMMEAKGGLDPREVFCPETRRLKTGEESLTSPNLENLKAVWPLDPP
How it was run: as §1

ETS2 = biological target: T3, ETS2 (Homo sapiens, UniProt P15036 1-469)
T3 sequence: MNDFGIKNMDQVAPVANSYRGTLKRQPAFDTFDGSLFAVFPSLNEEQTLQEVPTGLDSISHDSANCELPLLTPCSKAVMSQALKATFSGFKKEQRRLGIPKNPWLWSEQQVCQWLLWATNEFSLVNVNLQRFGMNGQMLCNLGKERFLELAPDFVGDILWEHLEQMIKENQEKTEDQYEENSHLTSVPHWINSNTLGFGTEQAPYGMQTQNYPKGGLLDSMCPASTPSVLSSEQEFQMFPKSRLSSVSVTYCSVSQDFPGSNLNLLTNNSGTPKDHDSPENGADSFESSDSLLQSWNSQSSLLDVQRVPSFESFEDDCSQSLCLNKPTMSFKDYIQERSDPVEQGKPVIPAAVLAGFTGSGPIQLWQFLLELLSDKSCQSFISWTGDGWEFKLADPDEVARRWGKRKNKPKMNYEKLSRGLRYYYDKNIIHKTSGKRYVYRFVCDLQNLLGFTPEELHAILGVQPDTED
How it was run: as §1

SPDEF = biological target: T4, SPDEF (Homo sapiens, UniProt O95238 1-335)
T4 sequence: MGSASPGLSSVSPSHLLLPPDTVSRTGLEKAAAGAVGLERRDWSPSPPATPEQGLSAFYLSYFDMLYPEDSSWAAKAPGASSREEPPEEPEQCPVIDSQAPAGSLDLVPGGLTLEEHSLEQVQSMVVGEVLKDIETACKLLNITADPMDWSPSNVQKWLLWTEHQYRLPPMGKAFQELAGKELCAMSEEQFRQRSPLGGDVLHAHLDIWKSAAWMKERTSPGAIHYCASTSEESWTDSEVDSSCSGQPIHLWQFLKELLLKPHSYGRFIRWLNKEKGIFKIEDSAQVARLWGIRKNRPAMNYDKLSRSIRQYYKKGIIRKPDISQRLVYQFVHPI
How it was run: as §1

ETV7 = biological target: T5, ETV7 (Homo sapiens, UniProt Q9Y603 1-341)
T5 sequence: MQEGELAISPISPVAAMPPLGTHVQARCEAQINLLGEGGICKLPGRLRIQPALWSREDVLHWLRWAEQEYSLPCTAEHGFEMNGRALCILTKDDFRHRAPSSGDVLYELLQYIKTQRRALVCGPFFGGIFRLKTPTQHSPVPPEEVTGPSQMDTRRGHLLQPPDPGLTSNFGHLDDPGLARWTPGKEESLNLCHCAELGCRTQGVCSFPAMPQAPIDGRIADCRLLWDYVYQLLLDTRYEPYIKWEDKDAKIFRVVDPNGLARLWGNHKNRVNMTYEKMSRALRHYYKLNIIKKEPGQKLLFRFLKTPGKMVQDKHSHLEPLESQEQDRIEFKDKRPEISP
How it was run: as §1

ELF5 = biological target: T6, ELF5 (Homo sapiens, UniProt Q9UKW6-2 1-255)
T6 sequence: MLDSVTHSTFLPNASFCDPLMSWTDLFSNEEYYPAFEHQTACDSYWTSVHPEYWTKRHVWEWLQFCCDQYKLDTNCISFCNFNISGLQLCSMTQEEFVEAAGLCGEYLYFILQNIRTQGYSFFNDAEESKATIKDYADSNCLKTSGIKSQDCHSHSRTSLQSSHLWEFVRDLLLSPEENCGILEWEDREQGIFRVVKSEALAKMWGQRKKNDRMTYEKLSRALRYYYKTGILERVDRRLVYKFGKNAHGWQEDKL
How it was run: as §1

ETV3 = biological target: T7, ETV3 (Homo sapiens, UniProt P41162-2 1-143)
T7 sequence: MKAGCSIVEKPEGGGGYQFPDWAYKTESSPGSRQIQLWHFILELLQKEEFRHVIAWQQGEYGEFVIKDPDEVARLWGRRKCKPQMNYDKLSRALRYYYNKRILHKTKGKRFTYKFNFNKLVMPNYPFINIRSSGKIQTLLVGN
How it was run: as §1

ETV6 = ETV6 (Homo sapiens, UniProt P41212 1-452)
Sequence of ETV6 (P41212 whole entry): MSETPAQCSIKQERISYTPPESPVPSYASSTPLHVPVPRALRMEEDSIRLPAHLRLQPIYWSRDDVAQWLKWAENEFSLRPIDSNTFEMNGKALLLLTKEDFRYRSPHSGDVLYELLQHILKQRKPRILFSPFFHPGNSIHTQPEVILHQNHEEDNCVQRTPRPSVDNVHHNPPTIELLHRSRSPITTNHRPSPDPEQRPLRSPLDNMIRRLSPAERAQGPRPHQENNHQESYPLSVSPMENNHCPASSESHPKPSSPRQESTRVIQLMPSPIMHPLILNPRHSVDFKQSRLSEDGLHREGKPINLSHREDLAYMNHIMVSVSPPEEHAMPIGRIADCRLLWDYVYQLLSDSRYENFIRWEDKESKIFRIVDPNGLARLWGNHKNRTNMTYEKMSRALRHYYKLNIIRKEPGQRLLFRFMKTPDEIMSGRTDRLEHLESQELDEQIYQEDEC
How it was run: as §1

| Sequence | binding signal (ERF) | binding signal (ETV3L) | binding signal (ETS2) | binding signal (SPDEF) | binding signal (ETV7) | binding signal (ELF5) | binding signal (ETV3) | binding signal (ETV6) |
| --- | --- | --- | --- | --- | --- | --- | --- | --- |
| GTTTTA | 1.2 fold enrichment (6-mer frequency, TF over GST control) | 1.02 fold enrichment (6-mer frequency, TF over GST control) | 1.1 fold enrichment (6-mer frequency, TF over GST control) | 1.04 fold enrichment (6-mer frequency, TF over GST control) | 1.23 fold enrichment (6-mer frequency, TF over GST control) | 1.09 fold enrichment (6-mer frequency, TF over GST control) | 1.21 fold enrichment (6-mer frequency, TF over GST control) | 1.13 fold enrichment (6-mer frequency, TF over GST control) |
| ACCTTG | 1.31 fold enrichment (6-mer frequency, TF over GST control) | 1.23 fold enrichment (6-mer frequency, TF over GST control) | 1.27 fold enrichment (6-mer frequency, TF over GST control) | 1.27 fold enrichment (6-mer frequency, TF over GST control) | 1.22 fold enrichment (6-mer frequency, TF over GST control) | 1.11 fold enrichment (6-mer frequency, TF over GST control) | 1.25 fold enrichment (6-mer frequency, TF over GST control) | 1.17 fold enrichment (6-mer frequency, TF over GST control) |
| GGATTT | 1.17 fold enrichment (6-mer frequency, TF over GST control) | 1.21 fold enrichment (6-mer frequency, TF over GST control) | 1.24 fold enrichment (6-mer frequency, TF over GST control) | 1.57 fold enrichment (6-mer frequency, TF over GST control) | 1.07 fold enrichment (6-mer frequency, TF over GST control) | 1.38 fold enrichment (6-mer frequency, TF over GST control) | 1.21 fold enrichment (6-mer frequency, TF over GST control) | 1.3 fold enrichment (6-mer frequency, TF over GST control) |
| ATGCAC | 1.25 fold enrichment (6-mer frequency, TF over GST control) | 1.28 fold enrichment (6-mer frequency, TF over GST control) | 1.29 fold enrichment (6-mer frequency, TF over GST control) | 1.5 fold enrichment (6-mer frequency, TF over GST control) | 1.3 fold enrichment (6-mer frequency, TF over GST control) | 1.19 fold enrichment (6-mer frequency, TF over GST control) | 1.31 fold enrichment (6-mer frequency, TF over GST control) | 1.29 fold enrichment (6-mer frequency, TF over GST control) |
